L3MBTL1 inh – inhibitors of human L3MBTL1. Q9Y468. AlphaScreen L3MBTL1–H3K9me1 peptide binding. Potency, µM (series often up to 57.1 µM), inactives show top-dose activity, negative = inhibition, actives largely listed as inhibitors. hit rate 0.66% among 230,000; note: % is set by controls: 0 for no effect and ±100 for the full control effect; nearly all actives have a fitted effect of over 60% in size
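L3MBTL1 50 nM + b-AHA-H3(1-15)K9me1 75 nM, 30 min RT; compound added, 30 min RT; streptavidin donor/Ni-chelate acceptor beads 10 ug/mL each final, 30 min RT dark; AlphaScreen read.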
HP1b chromo inh – blocks HP1-beta chromodomain binding to methylated histone tails; AlphaScreen HP1-beta / biotin-H3K9me3 peptide binding; Potency, µM (top dose mostly 114 µM), inactives show at the top dose activity change, negative = inhibition, actives largely listed as inhibitors; hit rate 0.56% among 390,000; note: nearly all actives have a fitted effect of over 70% in size
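AlphaScreen: HP1-beta (50 nM) preformed 30 min with biotin-H3(1-18)K9me3 peptide (50 nM) in PBS pH 7.4, 0.01% Tween-20. Compound added for 30 min at RT, then streptavidin donor/nickel chelate acceptor beads (10 ug/mL) for 30 min.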
G9a inh – inhibitors of human histone lysine methyltransferase G9a; G9a H3K9 monomethylation, AlphaScreen, 2 h; hit rate 8.8% among 350,000; Potency, µM (top dose mostly 102 µM), for the others: top-dose activity, negative = inhibition, actives largely listed as inhibitors; note: % is set by controls: 0 for no effect and ±100 for the full control effect; nearly all actives have a fitted effect of over 75% in size
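Signal arises when biotinylated H3K9 peptide, once monomethylated, bridges streptavidin donor and antibody-captured acceptor beads. Enzyme at 20 nM was preincubated 15 min with test compounds; peptide 500 nM and SAM 20 uM then reacted for 2 h.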
BAZ2B inh – inhibitors of human BAZ2B bromodomain; AlphaScreen BAZ2B-H3K14Ac peptide displacement; Potency, µM (series often up to 114 µM), for the others: top-dose activity change, negative = inhibition, actives largely listed as inhibitors; hit rate 4.4% among 360,000; AID 504333; note: % is set by controls: 0 for no effect and ±100 for the full control effect; nearly all actives have a fitted effect of over 60% in size
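BAZ2B (50 nM) with biotin-H3(5-23)K14Ac peptide (50 nM) in PBS pH 7.4, 0.01% Tween-20, preformed 30 min, then compound 30 min at room temperature; top concentration 110uM. AlphaScreen streptavidin donor/nickel chelate acceptor beads (10 ug/mL final), 20 min dark, signal read.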
JMJD2A Tudor – inhibitors of human JMJD2A Tudor domain; AlphaScreen JMJD2A-Tudor / H3K4me3 peptide binding; Potency, µM (top dose mostly 114 µM), for the others: at the top dose activity change, negative = inhibition, usual class: inhibitors; hit rate 4.4% among 390,000; AID 504339; note: % is set by controls: 0 for no effect and ±100 for the full control effect; nearly all actives have a fitted effect of over 50% in size
* marks the source's active call; other numbers are inactive results; ? = inconclusive; . = no result shown; ! = repeats disagree; [ ] = dose if it differs, or a comment. Hits are enriched below; roughly 11% of the tested compounds scored in any of these assays. Calls come from the whole dose curve; as a rule, active = well fitted inhibition curve with a large enough effect; inconclusive = small, poorly fitted or top-dose-only effect; inactive = no such curve, though single readings can be large or run the other way. Potency is the fitted concentration of half-maximal effect.

SMILES	L3MBTL1 inh	HP1b chromo inh	G9a inh	BAZ2B inh	JMJD2A Tudor
CC(=O)N(/N=C1\Sc2ccccc2C1=O)c1cccc(C)c1	-18.2%	-16.3%	?	39.8µM*	-34.5%
CC(=O)c1cccc(NC(=O)Cc2cccs2)c1	-13.4%	19.7%	?	-8.0%	-14.9%
Cc1cccc(C)c1N=Nc1c(C)cc(O)cc1C	-27.5%	?	35.5µM*	17.8µM*	20µM*
Cn1c(=O)c2c(-c3cccc(Br)c3)n(CCO)cc2n(C)c1=O	.	25.3%	-17.8%[59 µM]	-1.1%	-8.9%
Cc1cc(C)nc(NS(=O)(=O)c2ccc(NC(=O)COc3ccccc3)cc2)n1	-0.6%	30.7%	-2.3%[59 µM]	-6.3%	-2.2%
CC1(C)CC(NCc2cccc([N+](=O)[O-])c2)CC(C)(C)N1	.	18.1%	2.7%	-0.6%	-4.4%
COc1ccc(Nc2ncc3c(n2)CCN(Cc2cccc(F)c2F)C3)c(OC)c1	.	-7.4%	-18.4%[12.7 µM]	?	?
O=C(O)c1ccc(/C=N/N2CCN(Cc3ccc(Cl)cc3)CC2)cc1	12.2%	28.0%	.	-2.9%	-14.7%
Cc1cc2c(=Cc3ccc(N(C)C)cc3)c3ccccc3n2[n+]1C	.	31.6µM*	.	.	44.7µM*
COc1ccc(C2CC(=O)C(C(c3ccc(O)cc3)C3C(=O)CC(c4ccc(OC)cc4)CC3=O)C(=O)C2)cc1 (stereo not given)	-10.2%	.	25.1µM*	-36.2%	.
CC(C(=O)Nc1ccccc1C(=O)N1CCOCC1)N(c1ccccc1)S(C)(=O)=O (stereo not given)	6.7%	?	-3.8%[59 µM]	0.0%	39.8µM*
CCC(=O)NC(=S)NNC(=O)c1ccc(O)cc1	5.1%	56.7%	.	-0.4%	20µM*
COC(=O)c1c(SC)nc2ccccc2c1OCc1ccccc1Cl	.	129.9%	112.4%[59 µM]	183.5%	144.5%
COc1ccc(NC(=O)CNc2ccc(C#N)cc2)cc1	.	26.5%	50.1µM*	-15.0%	-8.3%
COc1ccccc1CNC(=O)c1ccc(N2Cc3cccc(OC)c3Oc3ncccc32)s1	.	4.4%	-1.4%[59 µM]	-1.8%	-19.2%
CCOC(=O)c1c(S(=O)(=O)N2CCN(c3ccccc3OC)CC2)c(C)n(C)c1C	.	-15.9%	-20.3%[59 µM]	-0.6%[57.1 µM]	-34.3%
CCN(CC)CCN(C(=O)CCS(=O)(=O)c1ccccc1)c1nc2c(C)cc(C)cc2s1	.	14.8%	44.7µM*	-3.0%	-22.8%
CN(C)CCCN=Cc1c(O)n(Cc2ccc3c(c2)OCO3)c(=O)c2ccccc12	-8.3%	.	?	?	.
O=C(COc1ccccc1Cl)NCCCNC(=O)c1cnccn1	.	19.1%	31.6%	4.0%	-5.5%
O=C(CSc1ncc(-c2ccccc2)n1C1CCCC1)N1CCc2ccccc21	-10.2%	-8.4%	31.6µM*	?	-26.4%
Cc1cccc(NC(=O)C2CCN(c3nnc(-n4c(C)ccc4C)s3)CC2)c1C	.	58.1%	5.9%[59 µM]	-15.3%	-14.4%
CCN(CC)c1ccc(C(=O)N/N=C(\C)c2cccnc2)cc1	-0.5%	30.5%	4.2%	-6.1%	-14.0%
CC1CCN(S(=O)(=O)c2ccc(N/N=C(/C#N)C(N)=O)cc2)CC1	-11.8%	-18.3%	6.3%[2.33 µM]	-29.7%	-15.5%
O=C(O)C(=O)/C(=C\c1ccc([N+](=O)[O-])cc1)c1ccc2ccccc2n1	0.5%	0.5%	35.5µM*	?	?
COc1cc(/C=C2\SC(=S)N(N3CCOCC3)C2=O)ccc1O	.	135.9%	20.4%[59 µM]	-3.6%	-19.6%
SMILES	L3MBTL1 inh	HP1b chromo inh	G9a inh	BAZ2B inh	JMJD2A Tudor
CCCCCNc1nc(-c2ccccc2)cs1	.	.	?	-9.4%	.
Clc1ccccc1CN1CCc2nc(N3CCN(c4ncccn4)CC3)ncc2C1	.	?	?	50.1µM*	35.5µM*
Cc1ccc(CNC(=O)C2c3ccccc3C(=O)N3CCc4ccccc4C23)o1 (stereo not given)	0.7%	-1.4%	31.6µM*	?	-19.9%
O=C(c1cc2c(s1)-c1ccccc1OC2)N1CCN(c2ccc(F)cc2)CC1	.	41.2%	6.0%[59 µM]	-1.2%	-20.7%
Cc1sc2ncnc(Nc3ccccc3)c2c1C	.	-7.3%	15.1%[12.7 µM]	11.1%	-23.7%[11.4 µM]
COC(=O)[C@]1(Cc2ccccc2)N[C@H](c2ccc(-c3cccc(Cl)c3)cc2)[C@@H]2C(=O)N(C)C(=O)[C@@H]21	-2.1%	23.2%	3.2%[2.33 µM]	?	?
COC(C(=O)Nc1ccc(NC(=O)C(OC)c2ccccc2)cc1)c1ccccc1 (stereo not given)	4.6%	53.5%	50.1µM*	-10.1%	2.8%
Cn1c(=O)c2cc3c(nc2n(C)c1=O)CC(c1ccccc1)CC3=O (stereo not given)	-16.9%	3.3%	-0.7%	-34.3%	56.2µM*
COC(=O)c1ccc(CSCc2ccc(C(=O)OC)o2)o1	.	29.0%	27.7%	4.9%	1.0%
CCCCOC(=O)C(C)c1c(C)[nH]c(=S)[nH]c1=O (stereo not given)	-2.1%	43.4%	39.8µM*	-33.4%	2.5%
Cc1ccc(C(=O)Nc2ccc(O)cc2C(=O)O)cc1	.	23.4%	-9.7%[59 µM]	-9.9%	?
Fc1ccc(-n2ncc3c(Nc4cccc(Cl)c4)ncnc32)cc1	.	25.4%	0.0%[59 µM]	5.5%	-3.1%
O=C(Nc1ccc(F)cc1)c1ccccc1S(=O)(=O)c1ccccc1[N+](=O)[O-]	2.8%	8.5%	0.5%[59 µM]	-4.2%	-16.9%
C=CCN1C(=O)C(O)(CC(=O)c2ccc(-n3cccc3)cc2)c2ccccc21 (stereo not given)	?	?	?	50.1µM*	?
CCN(CCCn1c(=S)[nH]c2ncccc2c1=O)c1ccccc1	-5.6%	9.1%	0.9%	-30.9%	-25.0%
CCOC(=O)c1ccc(CC(=O)c2ccc(O)cc2O)o1	.	39.1%	22.4µM*	-8.2%	-13.0%
COC(=O)Cn1c2ccc(F)cc2c2nc(C)sc21	3.0%	24.5%	44.7µM*	-27.6%	-0.7%
O=C(CCc1ccccc1)NNC(=S)NC(=O)c1ccc(Cl)cc1	.	-20.6%	1.58µM*	8.7%	-35.6%
O=C(C1CCN(C2CC(=O)N(c3cccc(Cl)c3)C2=O)CC1)N1CCCCCC1 (stereo not given)	23.5%[11.4 µM]	40.0%	10µM*	3.5%	-15.4%
Cc1cccc(-c2noc(CN(C(=O)COc3ccc(Br)cc3C)C(C)C)n2)c1	.	46.8%	7.3%[59 µM]	13.5%	13.1%

From PubChem BioAssay
